Shown are actives, neighbours in structure and some others; about 3.8% of the full set was active somewhere.
MPTP inh: inhibitors of mitochondrial permeability transition pore. inhibition, % at 10 µM. hit rate 1.4% among 360,000. isolated mouse mitochondria, Ca2+ swelling absorbance, 30 min. AID 602449;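 active = inhibition of 50% or more, scaled per plate between neutral and stimulator controls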;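 note: 0% = DMSO wells given calcium and 100% = 1 mM EGTA wells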
Yeast superoxide: lowers age-related superoxide in aged yeast cells | S. cerevisiae aged cells, superoxide DHE fluorescence; hits give low values | superoxide response (% of plate mean), % at 10 µM | hit rate 0.18% among 330,000 | AID 2690;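 active = superoxide response under a set limit, about three screen SD below normal, cut at about 65% in these data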;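 note: yeast aged for seven days with compound at 30 °C before DHE staining; 100% = average MFI of all compound-treated wells on the plate with controls excluded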
aDG glyco act: increases alpha dystroglycan glycosylation; Pro5-aDG cells, alpha-DG glycosylation AlphaScreen (IIH6); 0% Pro5, 100% B10-LARGE cell signal; activation, % at 10 µM; hit rate 0.22% among 360,000;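 active = activation of at least 8% versus controls, or a plate z-score of at least 8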;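 note: Pro5 are CHO cells carrying HIG-tagged alpha-DG that lacks glycosylation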
SUMO Mot1 rescue: blocks SUMOylation pathway, rescuing yeast Mot1-301 growth. S. cerevisiae Mot1-301 growth rescue, ATP luminescence, 38.5C; percent above DMSO median, 100 means doubled. growth rescue, % at 18.8 µM. hit rate 1% among 320,000;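 active = every valid replicate shows activation above 250% relative to neutral control wells; inactive = the rest, any valid replicate at or below 250%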;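 note: OY570 slx delta 5 strain wells were the positive control but not used for scaling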
Cardio protect: protects H9c2 cardiomyocytes from peroxide injury; hit rate 0.63% among 360,000; AID 588492; protection from H2O2 cell death, % at 20 µM; H2O2 injury protection, ATPLite, 2 h;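 active = compounds giving at least 50% protection of heart cells from peroxide-induced death in the single-dose screen, raw or plate-pattern-corrected value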;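 note: 0% = DMSO wells with peroxide and 100% = DMSO wells without peroxide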
FAS-TE inh: inhibitors of human fatty acid synthase thioesterase domain | P49327 | recombinant FAS-TE, OMFH fluorogenic substrate, fluorescence endpoint | inhibition, % at 15 µM | hit rate 0.67% among 360,000 | AID 602261;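 active = compounds whose normalised, plate-corrected inhibition of enzyme fluorescence in the single-dose primary screen is 50% or more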;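 note: 0% = DMSO with enzyme and 100% = substrate without enzyme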
An asterisk follows results filed as active; nt = not tested or not shown; + = active, no number; ! = not confirmed by another sample.

SMILES	MPTP inh	Yeast superoxide	aDG glyco act	SUMO Mot1 rescue	Cardio protect	FAS-TE inh
COc1ccc(C(=O)NC(=S)Nc2cccnc2)cc1[N+](=O)[O-]	0	48*	0	-3	12	-12
CC(=O)N1C(=O)N(C(C)=O)C2C1N(C)C(=O)N2C(C)=O (configuration not stated)	-2	96	0	-11	-3	-6
C/C(=N\NC(=O)c1cccnc1)c1ccc(OC2OCCOC2Oc2ccc(/C(C)=N/NC(=O)c3cccnc3)cc2)cc1 (configuration not stated)	-1	99	0	-14	53*	-1
CC(=O)c1cccc(NC(=O)C(C)OC(=O)CCc2nc3ccccc3c(=O)[nH]2)c1 (configuration not stated)	0	96	0	18	52*	-3
CC1CCCCC12NC(=O)N(CC(=O)NNC(=O)c1ccc(Br)cc1)C2=O (configuration not stated)	1	80	0	-6	-1	-3
CC(C)n1nc(C(=O)Nc2nc3ccccc3[nH]2)c2ccccc2c1=O	4	103	0	-10	60*	-2
CCN(CC(=O)Nc1ccc(OC)cc1)C(=O)c1cc(-c2cccs2)nn1-c1ccccc1	-3	95	0	-9	69*	13
COc1cccc(/C=N/NC(=O)c2c(-c3ccccc3)noc2C)c1O	-1	80	2	8	41	4
C=C(C)[C@@H]1CC=C(CN2CCC(CCOC)(C(=O)OCC)CC2)CC1	1	94	0	-2	-7	-4
COc1cccc(-c2nc(N3CCN(C)CC3)c3ccccc3n2)c1O	1	95	0	-3	51*	2
Cc1ccc(-c2cc(C(=O)N/N=C/c3cccnc3)c3ccccc3n2)cc1C	2	99	0	519	-11	12
Cc1ccc(S(=O)(=O)c2nnn3c2nc(NC2CCN(Cc4ccccc4)CC2)c2ccccc23)cc1C	-1	85	0	12	-1	86*
Cc1ccc(N2C(=O)C3C(C2=O)N2C(c4cccs4)C4C(=O)N(c5ccc(C)cc5)C(=O)C4N2C3c2cccs2)cc1 (configuration not stated)	1	88	0	-3	5	84*
Cn1c(=O)c2c(nc(NCCCO)n2C/C=C/c2ccccc2)n(C)c1=O	0	96	0	0	62*	-4
CC(C)(C)OC(=O)C[C@@H]1C/C=C\C[C@@H](CC(=O)N(CCO)Cc2ccccc2)C(=O)NC[C@H](c2ccccc2)OC1=O	0	110	1	-2	92*	-4
CCOC(=O)N1CCN(C(=O)CSc2nc3ccccc3c(=O)n2-c2ccccc2)CC1	-2	87	0	7	52*	-8
COc1ccc(/C=C/C(=O)NC(=S)NNC(=O)c2c(-c3ccccc3)noc2C)cc1	14	110	0	1	19	2
Cc1cc(C)n(C(C[N+](=O)[O-])c2ccc(Cl)cc2)n1 (configuration not stated)	40	93	0	279*	-36	-1
CCN1C(=O)[C@H]2[C@@H](c3ccc(-c4ccc(C(C)=O)cc4)cc3)N3CCCC[C@@]3(C(=O)OC)[C@H]2C1=O	0	nt	1	-5	5	32
O=C(Nc1ccc(Cl)c(Cl)c1)c1ccncc1	-2	96	0	49	-4	-1
CCC(=O)c1ccc(N2CCN(C(=O)c3cc([N+](=O)[O-])ccc3N3CCN(C)CC3)CC2)c(F)c1	0	90	0	55	8	70*
Cc1ccc(C(=O)CCc2ccc(N)cc2)cc1	1	104	0	318*	-2	0
Cc1nc(Nc2ccc(Cl)cc2)c2nnn(Cc3ccccc3)c2n1	-2	110	1	-4	-13	18
COc1ccc(C(=O)OCC(=O)Nc2nc3c(F)c(F)c(F)cc3s2)cc1OC	0	114	0	-1	2	-3
Cc1cccc(NS(=O)(=O)c2c(C)nc3scc(C)n3c2=O)c1	1	98	0	-10	-1	1
SMILES	MPTP inh	Yeast superoxide	aDG glyco act	SUMO Mot1 rescue	Cardio protect	FAS-TE inh
COc1ccc(NC(=O)CSc2nnnn2-c2ccccc2OC)c(OC)c1	0	106	0	3	2	4
CC(C)(C)c1nnc(NS(=O)(=O)c2cc(Cl)ccc2Cl)s1	0	93	0	18	0	6
NC(=O)c1ccc(NC(=O)COC(=O)c2c3c(nc4ccccc24)/C(=C\c2cccs2)CCC3)cc1	4	132	-1	5	54*	3
COC(=O)[C@]1(Cc2ccccc2)N[C@H](CN(C)S(=O)(=O)c2ccc(C(F)(F)F)cc2)[C@@H]2C(=O)N(Cc3ccccc3)C(=O)[C@@H]21	2	94	0	-7	2	18
CC1(C)CC(NCCN2CCN(C3=CC(=C(C#N)C#N)CC(C)(C)C3)CC2)=CC(=C(C#N)C#N)C1	-2	100	0	-16	56*	48
Nn1c(SCC(=O)NC2CCCCC2)nnc1-c1ccccc1F	-1	95	0	-12	-2	-8
O=C(NCc1cc([N+](=O)[O-])ccc1O)c1cccnc1Sc1ccccc1Cl	0	112	0	109	0	-3
Cc1ccc(NC2=CC(=O)C(=O)c3ccccc32)c(C)c1	5	151	6.5*	-15	-28	16
O=C(N/N=C/c1ccc([N+](=O)[O-])s1)c1ccccc1	-18	104	9.5*	nt	-4	0
O=C(N/N=C/c1ccc(O)cc1)Nc1cccc2nsnc12	3	102	0	36	58*	29
CC(C)n1cc(CNC(=O)C2CCC(=O)N(Cc3ccccc3F)C2)cn1 (configuration not stated)	-1	76	0	324*	10	-7
CCCCn1c(N)c(N(CCOC)C(=O)COC(=O)Cc2cccc(OC)c2)c(=O)[nH]c1=O	-1	105	2	3	7	-9
COc1cc(/C=C2\CC/C(=C\c3ccc(OCCO)c(OC)c3)C2=O)ccc1OCCO	3	96	-1	-13	81*	-10
Oc1ccc(Br)cc1C=Nc1ccc(Cl)cc1	3	99	0	-19	50*	-4
CCOC(=O)C(=O)NNc1ccc(F)cc1	-1	102	0	413*	-6	-8
Cc1ccc(-n2nnnc2CNC(=O)c2ccc3c(c2)OCO3)cc1C	-2	98	0	330*	0	-3
CCN(CC)CCCNC(=O)c1cc(-c2ccc(O)cc2)on1	-2	106	0	-9	4	-2
O=C(COC(=O)Cc1n[nH]c(=O)c2ccccc12)Nc1c(Br)cc([N+](=O)[O-])cc1Br	0	nt	0	nt	97*	-3
CCCN1CCN(CCCNC(=O)CN2C(=O)c3cccnc3Oc3ccc(Cl)cc32)CC1	-1	100	0	83	4	-4
CCOC(=O)c1[nH]c2cc(OC)c(OC)cc2c1NC(=O)C(C)N1CCN(Cc2ccccc2)CC1 (configuration not stated)	3	79	0	1	56*	0
Cc1cc(C)cc(N2C(=O)CC(Sc3nnnn3-c3ccccc3)C2=O)c1 (configuration not stated)	-1	95	0	292*	-21	4
CCOC(=O)N1CCC(NC(=O)c2cc3c(-c4ccccc4F)nn(C)c3s2)CC1	0	97	0	-7	50*	10
CCOC(=O)c1cnc2c(C)c(Cl)ccc2c1NCCCN1CCOCC1	1	98	0	-6	13	8

High-throughput results deposited in PubChem BioAssay by several laboratories.
